Compounds without any hit were thinned out: in the full panel of roughly 83,000, 20% have a hit.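 How to read the values: 0–100, growth inhibition (40 = 60% inhibited); 0, no net growth; -100 to 0, cell death (-40 = 40% of starting cells died; -100 = all dead).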 Activity calls are given as the source filed them. Rule for the calls: active = growth percent below 10; inactive = the rest.
What was measured:
Assay in all cases: NCI-60 one-dose screen, 48 h (100 = growth as untreated, 0 = no growth, -100 = all killed)
Conditions in all cases: 10 µM unless noted
HT29 colon = system: HT29 colon
SNB-75 CNS = system: SNB-75 CNS
SNB-19 CNS = system: SNB-19 CNS
U251 CNS = system: U251 CNS
PC-3 prostate = system: PC-3 prostate
UACC-62 melanoma = system: UACC-62 melanoma
LOX IMVI melanoma = system: LOX IMVI melanoma
SK-MEL-28 melanoma = system: SK-MEL-28 melanoma
SK-MEL-2 melanoma = system: SK-MEL-2 melanoma
EKVX NSCLC = system: EKVX NSCLC
SN12C renal = system: SN12C renal
UO-31 renal = system: UO-31 renal
TK-10 renal = system: TK-10 renal
ACHN renal = system: ACHN renal
CAKI-1 renal = system: CAKI-1 renal
A498 renal = system: A498 renal
CCRF-CEM leukemia = system: CCRF-CEM leukemia
MOLT-4 leukemia = system: MOLT-4 leukemia
SR leukemia = system: SR leukemia
SK-MEL-5 melanoma = system: SK-MEL-5 melanoma

Measured: growth

CC(=O)Oc1ccc(C23c4ccccc4C2(OC(C)=O)c2cc(OC(C)=O)ccc23)cc1 (centres undefined)
active: U251 CNS 9.83% | SR leukemia -2.28%
inactive: HT29 colon 111% | SNB-75 CNS 54% | SNB-19 CNS 65.9% | PC-3 prostate 30.9% | UACC-62 melanoma 77.8% | LOX IMVI melanoma 48.2% | SK-MEL-28 melanoma 124% | SK-MEL-2 melanoma 97.9% | EKVX NSCLC 69.4% | SN12C renal 81.7% | UO-31 renal 11% | TK-10 renal 63.9% | ACHN renal 29.4% | CAKI-1 renal 85.2% | A498 renal 114% | CCRF-CEM leukemia 41.8% | MOLT-4 leukemia 67.6%

Cn1cc(-c2csc(-c3cn(C)c4ncccc34)n2)c2cc(Br)cnc21
inactive: HT29 colon 100% | SNB-75 CNS 73.1% | SNB-19 CNS 98.5% | U251 CNS 87.9% | PC-3 prostate 68.5% | UACC-62 melanoma 82.9% | LOX IMVI melanoma 81.9% | SK-MEL-28 melanoma 92.1% | SK-MEL-2 melanoma 111% | EKVX NSCLC 84.4% | SN12C renal 89.4% | UO-31 renal 100% | TK-10 renal 115% | ACHN renal 95.5% | CAKI-1 renal 85.3% | A498 renal 79% | CCRF-CEM leukemia 80% | MOLT-4 leukemia 85%

Cc1scc2c1N(C(=O)CN1CCN(C)CC1)c1ccccc1NC2=O
inactive: HT29 colon 104% | SNB-75 CNS 110% | SNB-19 CNS 111% | U251 CNS 99.6% | PC-3 prostate 98% | UACC-62 melanoma 109% | LOX IMVI melanoma 99.7% | SK-MEL-28 melanoma 110% | SK-MEL-2 melanoma 113% | EKVX NSCLC 107% | SN12C renal 101% | UO-31 renal 85.9% | TK-10 renal 105% | ACHN renal 102% | CAKI-1 renal 99.5% | A498 renal 122% | CCRF-CEM leukemia 108% | MOLT-4 leukemia 96.5%

NS(=O)(=O)c1ccc(NC2=C(Cl)C(=O)c3ccccc3C2=O)cc1
inactive: HT29 colon 105% | SNB-75 CNS 136% | SNB-19 CNS 101% | U251 CNS 97.5% | PC-3 prostate 70.1% | UACC-62 melanoma 96.2% | LOX IMVI melanoma 53.7% | SK-MEL-2 melanoma 102% | EKVX NSCLC 107% | SN12C renal 87% | UO-31 renal 53.2% | TK-10 renal 164% | ACHN renal 78.3% | CAKI-1 renal 107% | A498 renal 163% | CCRF-CEM leukemia 85.7% | MOLT-4 leukemia 73.6%

Cc1cc(NCCCNc2ccnc3cc(Cl)ccc23)nc(N2CCN(C)CC2)n1
active: SR leukemia 0.0449%
inactive: HT29 colon 15.2% | SNB-75 CNS 76.6% | SNB-19 CNS 115% | U251 CNS 69.7% | PC-3 prostate 51.5% | UACC-62 melanoma 33.4% | SK-MEL-28 melanoma 88.3% | SN12C renal 77.6% | UO-31 renal 58.6% | TK-10 renal 133% | ACHN renal 45.7% | CAKI-1 renal 57% | A498 renal 82.4% | CCRF-CEM leukemia 26.1% | MOLT-4 leukemia 21.2%

CN1CCN(CC(=O)Nc2nc3c(s2)Nc2cc(Cl)c(Cl)cc2NC3=O)CC1
inactive: HT29 colon 99.1% | SNB-75 CNS 96.3% | SNB-19 CNS 104% | U251 CNS 95% | PC-3 prostate 97.7% | UACC-62 melanoma 109% | SK-MEL-28 melanoma 111% | SN12C renal 109% | UO-31 renal 85.4% | TK-10 renal 95.8% | ACHN renal 105% | CAKI-1 renal 102% | A498 renal 106% | CCRF-CEM leukemia 99.8% | MOLT-4 leukemia 90.8% | SR leukemia 98.8%

Cn1[nH]cc(/C=N/C(N)=O)c1=O
inactive: HT29 colon 115% | SNB-75 CNS 106% | SNB-19 CNS 106% | U251 CNS 103% | PC-3 prostate 108% | UACC-62 melanoma 105% | LOX IMVI melanoma 96.1% | SK-MEL-28 melanoma 115% | SK-MEL-2 melanoma 109% | EKVX NSCLC 123% | UO-31 renal 106% | TK-10 renal 109% | ACHN renal 109% | CAKI-1 renal 109% | CCRF-CEM leukemia 94.8% | MOLT-4 leukemia 105% | SR leukemia 103%

CCOc1nc(-c2ccccc2)cc2c(O)c(-c3nnco3)[nH]c(=O)c12
inactive: HT29 colon 69% | SNB-75 CNS 55.2% | SNB-19 CNS 72.1% | U251 CNS 32.7% | PC-3 prostate 43.4% | UACC-62 melanoma 56.9% | SK-MEL-28 melanoma 76.1% | SN12C renal 47.2% | UO-31 renal 29.1% | TK-10 renal 31.8% | ACHN renal 52.3% | CAKI-1 renal 34.6% | A498 renal 45.3% | CCRF-CEM leukemia 15.7% | MOLT-4 leukemia 30% | SR leukemia 21.3%

Cc1cc2c(C#N)n3c(c2cc1C)C(=O)C(c1ccccc1)Oc1ccccc1-3 (centres undefined)
active: SR leukemia 7.67%
inactive: HT29 colon 18.5% | SNB-75 CNS 15.6% | SNB-19 CNS 35.9% | U251 CNS 18.3% | PC-3 prostate 28.3% | LOX IMVI melanoma 20% | SK-MEL-28 melanoma 85.1% | SK-MEL-2 melanoma 45.2% | SN12C renal 27.8% | UO-31 renal 14.5% | ACHN renal 32.6% | CAKI-1 renal 33.1% | A498 renal 41.2% | CCRF-CEM leukemia 19.4% | MOLT-4 leukemia 69.2%

O=C1OCC/C1=C\OCCCO/C=C1\CCOC1=O
inactive: HT29 colon 105% | SNB-75 CNS 97.1% | SNB-19 CNS 104% | U251 CNS 99.6% | SK-MEL-5 melanoma 105% | UACC-62 melanoma 91% | LOX IMVI melanoma 98.8% | SK-MEL-28 melanoma 125% | SK-MEL-2 melanoma 104% | EKVX NSCLC 101% | SN12C renal 99.3% | UO-31 renal 90.7% | TK-10 renal 110% | ACHN renal 103% | CAKI-1 renal 106% | A498 renal 119% | CCRF-CEM leukemia 107% | MOLT-4 leukemia 111%

C[n+]1c2ccccc2c(NC2CCNCC2)c2[nH]c3ccccc3c21
active: HT29 colon 2.95% | SNB-75 CNS 7.49% | SNB-19 CNS -12.4% | U251 CNS 1.08% | SK-MEL-5 melanoma 7.09% | UACC-62 melanoma -73.3% | SK-MEL-2 melanoma -46.4% | SN12C renal -17.5% | CCRF-CEM leukemia -10.9% | MOLT-4 leukemia -12.8% | SR leukemia -24.4%
inactive: LOX IMVI melanoma 13.2% | SK-MEL-28 melanoma 10.6% | EKVX NSCLC 10.3% | UO-31 renal 67.3% | TK-10 renal 29.5% | ACHN renal 71.1% | CAKI-1 renal 88.8% | A498 renal 51.7%

Oc1ccccc1/C=N\Nc1ccccc1
active: UACC-62 melanoma -5.08%
inactive: HT29 colon 95.9% | SNB-75 CNS 71.9% | SNB-19 CNS 86% | U251 CNS 75.9% | PC-3 prostate 36.3% | LOX IMVI melanoma 53% | SK-MEL-2 melanoma 92.1% | EKVX NSCLC 72.8% | SN12C renal 44.9% | UO-31 renal 15.5% | TK-10 renal 110% | ACHN renal 27.2% | CAKI-1 renal 10.8% | A498 renal 82.5% | CCRF-CEM leukemia 17.8% | MOLT-4 leukemia 35.3%

CCCCc1nc(Cl)c(CO)n1Cc1ccc(-c2ccccc2-c2nn[nH]n2)cc1
inactive: HT29 colon 108% | SNB-75 CNS 101% | SNB-19 CNS 110% | U251 CNS 97.9% | PC-3 prostate 93.2% | LOX IMVI melanoma 100% | SK-MEL-28 melanoma 114% | SK-MEL-2 melanoma 125% | EKVX NSCLC 88.1% | SN12C renal 99.3% | UO-31 renal 82.2% | TK-10 renal 108% | ACHN renal 107% | CAKI-1 renal 90.5% | A498 renal 119% | CCRF-CEM leukemia 113% | MOLT-4 leukemia 100%

CSc1nnc(C2=CC(=O)c3ccccc3C2=O)n1-c1ccccc1
inactive: HT29 colon 110% | SNB-75 CNS 74.8% | SNB-19 CNS 91.5% | U251 CNS 76.5% | PC-3 prostate 86.7% | UACC-62 melanoma 84.1% | SK-MEL-28 melanoma 105% | SN12C renal 104% | UO-31 renal 67.6% | TK-10 renal 121% | ACHN renal 74.9% | CAKI-1 renal 88.5% | A498 renal 99.4% | CCRF-CEM leukemia 36.8% | MOLT-4 leukemia 68.9% | SR leukemia 70.2%

Fc1ccc(-c2nnc(/C=C/c3cn(-c4ccccc4)nc3-c3ccccc3)o2)cc1
inactive: HT29 colon 88.5% | SNB-75 CNS 88.2% | SNB-19 CNS 108% | U251 CNS 82.1% | PC-3 prostate 95.2% | LOX IMVI melanoma 83.5% | SK-MEL-28 melanoma 98.9% | SK-MEL-2 melanoma 103% | EKVX NSCLC 103% | SN12C renal 84.1% | UO-31 renal 84.1% | ACHN renal 90.9% | CAKI-1 renal 84.3% | A498 renal 111% | CCRF-CEM leukemia 97.1% | MOLT-4 leukemia 99.3% | SR leukemia 65.7%

COc1cc(/C=C/C(=O)Nc2ccc3c(c2)/C(=C\c2cccn2C)C(=O)N3)cc(OC)c1OC
active: SNB-75 CNS 9.39%
inactive: HT29 colon 53.9% | SNB-19 CNS 65.3% | U251 CNS 52.4% | PC-3 prostate 59.9% | LOX IMVI melanoma 41.4% | SK-MEL-28 melanoma 63.1% | SK-MEL-2 melanoma 25.1% | SN12C renal 41.2% | UO-31 renal 28.3% | ACHN renal 54.9% | CAKI-1 renal 52.1% | A498 renal 46.8% | CCRF-CEM leukemia 31.9% | MOLT-4 leukemia 50.8% | SR leukemia 16.2%

COc1cccc(/C=C2\COc3ccc(O)c(O)c3C2=O)c1OC
active: LOX IMVI melanoma -72.6% | SN12C renal -62.7% | UO-31 renal -94.7% | ACHN renal -60.1% | CCRF-CEM leukemia 3.28% | MOLT-4 leukemia -12.8% | SR leukemia -8.94%
inactive: HT29 colon 21.6% | SNB-75 CNS 21.8% | SNB-19 CNS 31.6% | U251 CNS 10.9% | PC-3 prostate 19.5% | SK-MEL-28 melanoma 47% | SK-MEL-2 melanoma 97.3% | EKVX NSCLC 70.4% | TK-10 renal 11.7% | CAKI-1 renal 22.6% | A498 renal 80.3%

CCN1C(=O)c2ccc3c4c(ccc(c24)C1=O)C(=O)N(CCCNCc1ccccc1OC)C3=O
active: HT29 colon -48.8% | SNB-75 CNS -71.5% | SNB-19 CNS -64.1% | U251 CNS -86.3% | PC-3 prostate 0.702% | UACC-62 melanoma -88.3% | SK-MEL-28 melanoma 3.31% | SN12C renal -91.6% | UO-31 renal -42.5% | ACHN renal -67.1% | CAKI-1 renal -11.4% | A498 renal -80.7% | CCRF-CEM leukemia -42.3% | MOLT-4 leukemia -51.7% | SR leukemia -42%

CCOC(=O)c1c2c(c(C)n1Cc1ccc(OC)cc1)-c1nc(N)ncc1CC2
inactive: HT29 colon 110% | SNB-75 CNS 103% | SNB-19 CNS 111% | U251 CNS 106% | SK-MEL-5 melanoma 110% | UACC-62 melanoma 87.3% | LOX IMVI melanoma 104% | SK-MEL-28 melanoma 112% | SK-MEL-2 melanoma 119% | EKVX NSCLC 98.8% | SN12C renal 95.3% | UO-31 renal 90% | TK-10 renal 130% | ACHN renal 106% | CAKI-1 renal 101% | A498 renal 111% | CCRF-CEM leukemia 126% | MOLT-4 leukemia 93.6%

Source: PubChem BioAssay (NCI)
